This is part of a sample that, as a whole, favours compounds with a hit. Of some 83,000 tested, about 20% had one in any assay.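 In brief: 96-well plates, 48 h treatment, single concentration, percent growth endpoint.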 Values without a mark were called inactive. Activity calls are given as the source filed them. Rule for the calls: active = growth percent below 10; inactive = the rest.
Tests used:
Test in all cases: NCI-60 one-dose screen, 48 h (100 = growth as untreated, 0 = no growth, -100 = all killed)
Conditions in all cases: 10 µM unless noted
DU-145 prostate = test system: DU-145 prostate
K-562 leukemia = test system: K-562 leukemia
MALME-3M melanoma = test system: MALME-3M melanoma
MDA-MB-231 breast = test system: MDA-MB-231 breast
RXF 393 renal = test system: RXF 393 renal
SF-268 CNS = test system: SF-268 CNS
SF-295 CNS = test system: SF-295 CNS
SF-539 CNS = test system: SF-539 CNS
UACC-257 melanoma = test system: UACC-257 melanoma
M14 melanoma = test system: M14 melanoma
HCT-15 colon = test system: HCT-15 colon
HT29 colon = test system: HT29 colon
SNB-75 CNS = test system: SNB-75 CNS
SNB-19 CNS = test system: SNB-19 CNS
U251 CNS = test system: U251 CNS
PC-3 prostate = test system: PC-3 prostate
SK-MEL-5 melanoma = test system: SK-MEL-5 melanoma
UACC-62 melanoma = test system: UACC-62 melanoma
LOX IMVI melanoma = test system: LOX IMVI melanoma
SK-MEL-28 melanoma = test system: SK-MEL-28 melanoma

SMILES | growth (DU-145 prostate) | growth (K-562 leukemia) | growth (MALME-3M melanoma) | growth (MDA-MB-231 breast) | growth (RXF 393 renal) | growth (SF-268 CNS) | growth (SF-295 CNS) | growth (SF-539 CNS) | growth (UACC-257 melanoma) | growth (M14 melanoma) | growth (HCT-15 colon) | growth (HT29 colon) | growth (SNB-75 CNS) | growth (SNB-19 CNS) | growth (U251 CNS) | growth (PC-3 prostate) | growth (SK-MEL-5 melanoma) | growth (UACC-62 melanoma) | growth (LOX IMVI melanoma) | growth (SK-MEL-28 melanoma)
N#Cc1nc(-c2ccccc2)oc1S(=O)(=O)NCC(c1ccc(Cl)cc1)N1CCCCC1 (stereo not given) | 84.4% | 8.67% (active) | 96.8% | 89.3% | 101% | 78% | 102% | 87.5% | 88.1% | 76.4% | 35.3% | 25.1% | 94% | 88.1% | 74.1% | 78.9% | 73.8% | 80.2% | 21.9% | 96.3%
CCOC(=O)c1c(C(F)(F)F)n([O-])c2ccc(Cl)cc2[n+]1=O | -95.7% (active) | -57.7% (active) | -84.5% (active) | -39.1% (active) | -60.6% (active) | -49.5% (active) | -86% (active) | -96.1% (active) | -70.6% (active) | -21.6% (active) | -60.2% (active) | -43.2% (active) | -52.2% (active) | 32.4% | -87.7% (active) | -85.7% (active) | -93.2% (active) | -18.1% (active) | -86.8% (active) | -32.8% (active)
O=C(O)c1cn(C2CC2)c2cc(N3CCN(Cc4nnc(Nc5ccccc5)o4)CC3)c(F)cc2c1=O | 103% | 84.4% | 89.1% | 109% | 118% | 90.2% | 102% | 99.4% | 106% | 95.7% | 101% | 93.8% | 82.2% | 108% | 105% | 105% | 106% | 100% | 87.9% | 100%
COCCOC(=O)COc1ccc(OC)cc1 | 103% | 104% | 97% | 98.1% | 104% | 102% | 99.5% | 104% | 96.3% | 105% | 98.1% | 114% | 91.8% | 97.4% | 102% | 96.8% | 93.8% | 96.2% | 102% | 109%
CO[C@@]12C=C[C@@]34CCC(=O)N3c3ccccc3[C@@H](O1)C4C2 | 111% | 97.5% | 98% | 100% | 107% | 98.4% | 109% | 102% | 101% | 99.5% | 104% | 101% | 90.5% | 99.1% | 99.7% | 100% | 104% | 94.5% | 96.9% | 113%
COC(=O)c1oc2c(C(=O)/C=C/c3ccc(OC)cc3)c(OCCCN3CCCCC3)ccc2c1C | 15.4% | -16.2% (active) | -64.4% (active) | 32.4% | -75.2% (active) | -2.59% (active) | 11.6% | -55.8% (active) | 40.1% | -40.3% (active) | 3.33% (active) | 3.92% (active) | 33.6% | 38.4% | 12% | -2.46% (active) | -60.9% (active) | 40.1% | -26.1% (active) | -51.4% (active)
CS(=O)(=O)O[C@@H]1C(=O)N(c2cc3c4ccccc4ccc3c3ccccc23)[C@H]1c1ccc(F)cn1 | 11.5% | 10.3% | 74.2% | 50.1% | 18.6% | 43.4% | 9.48% (active) | 15.7% | 41.7% | 30.2% | 29.1% | 3.71% (active) | -0.245% (active) | 38.3% | 29.5% | 34.7% | 13.6% | 34% | 34.2% | 68.6%

— PubChem BioAssay (NCI)
